Source: PubChem BioAssay (NCATS)
Records with an inconclusive call do not appear. Where a call stands in place of a potency, no number is given. The source made the active and inactive calls. The call rests on the fitted dose curve.

Assay: qHTS assay for small molecule disruptors of the mitochondrial membrane potential - 1 hr assay (AID 651754); further: nearly all actives have a fitted effect of over 35% in size
Conditions: series mostly up to 92.2 µM
Excerpt: National Center for Advancing Translational Sciences [NCATS]
NIH Chemical Genomics Center [NCGC]
National Institutes of Environmental Health Sciences [NIEHS]
National Toxicology Program [NTP]
Mitochondrial membrane potential (MMP), one of the parameters for mitochondrial function, is generated by mitochondrial electron transport chain that creates an electrochemical gradient by a series of redox reactions. This gradient drives the synthesis of ATP, a crucial molecule for various cellular processes. Measuring MMP in living cells is commonly used to assess the effect of chemicals on mitochondrial function. […] The dye accumulates in the mitochondria of healthy cells as aggregates, with red fluorescence. The mitochondrial potential collapses and the dye can no longer accumulate in the mitochondria and remains in the cytoplasm in monomers, with green fluorescence.
2,000 HepG2 cells in 5 uL/well were dispensed into black, clear-bottom 1536-well plates using a Multidrop Combi (Thermo Scientific) dispenser. The assay plates were incubated overnight at 37C to allow cells to attach to the wells, followed by the transfer of 23 nL compound or DMSO vehicle by a pin tool (Kalypsys). The plates were incubated for 1 hr at 37C and 5% CO2, followed by the addition of 5 uL of 2X Mito-MPS dye (BD Biosciences) into each well using Flying Reagent Dispenser (Aurora Discovery) and then following 30 min incubation at 37C. Fluorescence intensity (490nm excitation and 535nm emission for monomers; and 540nm excitation and 590nm emissions for aggregates) was measured using an Envision plate reader.

Structure (SMILES) | Potency
O=[N+]([O-])c1ccc(NCCO)c(OCCO)c1 | inactive
S=C([S-])NCCNC(=S)[S-].[Zn+2] | inactive
N#Cc1ccccc1 | inactive
C=C(C)C(=O)OCCCCCCCCCC | inactive
c1ccsc1 | inactive
ICCc1ccccc1 | inactive
O=C(O)c1c(Cl)cccc1Cl | inactive
O=C(O)c1cc(Cl)cc(Cl)c1 | inactive
CCCC(Cl)CCCC(Cl)CCC(Cl)CCC(Cl)CCC(Cl)CCCC(Cl)CCC (stereo not given) | inactive
Cc1ccc(C#N)cc1 | inactive
CCN(Cc1ccccc1)c1ccccc1 | inactive
CC(C)=C1CCC(C)CC1=O (stereo not given) | inactive
Nc1nc2ccccc2[nH]1 | inactive
c1ccc2[nH]cnc2c1 | inactive
Cc1ccc(C)cc1 | inactive
C/C=C(/C)C#N | inactive
CC/C(C)=N/O | inactive
CC(=O)c1ccccc1[N+](=O)[O-] | inactive
CC(C)CCOC(=O)/C=C/c1ccccc1 | inactive
CCCCC(CC)CNCC(CC)CCCC (stereo not given) | inactive

Structure (SMILES) | Potency
CCCCC(C=O)CC (stereo not given) | inactive
CC(C)c1ccccc1 | inactive
CCC=O | inactive
CCC(=O)/C=C/C1C(C)=CCCC1(C)C (stereo not given) | inactive
COC(=O)c1ccccc1 | inactive
C[C@@H]1CC2(OC3C[C@@]4(C)C5=CC[C@H]6C(C)(C)C(O[C@@H]7OC[C@@H](O)[C@H](O)[C@H]7O)CC[C@@]67C[C@@]57CC[C@]4(C)C31)OC(O)C1(C)OC21 (stereo not given in full) | inactive
C/C=C1\CC2C=CC1C2 (stereo not given) | inactive
CCN(C(=O)N(CC)c1ccccc1)c1ccccc1 | inactive
O=C(O)/C=C/C(=O)O | inactive
Nc1nc(CC(=O)O)cs1 | inactive
Cc1cccc2cccnc12 | inactive
CCCOCC(C)O (stereo not given) | inactive
Cc1ccco1 | inactive
Cc1ccc([N+](=O)[O-])c(N)c1 | inactive
Cc1cc(C)cc(O)c1 | inactive
OCCO | inactive
NC(=O)c1ccccc1[N+](=O)[O-] | inactive
CC(C)(O)C(=O)O | inactive
Cc1ccc(Cl)cc1 | inactive
O=C1NC(=O)c2cc([N+](=O)[O-])ccc21 | inactive
